These results are taken from PubChem BioAssay (EPA / NIEHS).

Test [1] addresses THRB (gene 7068) (UniProt P10828). As to the kind of experiment: TOX21_TRB_BLA_Antagonist_Followup_ratio: Tox21 Thyroid Hormone Receptor beta Antagonism Beta-lactamase (BLA) Follow-Up Assay, Ratio (AID 2283958). The text has this: The GeneBLAzer TRb-UAS-bla HEK293T assay kit for human TRb (ThermoFisherScientific Catalog No. K1684) was used as a secondary assay for specificity (TRb-bla).This assay contained the ligand-binding domain (LBD) of the human TRb fused to the DNA-binding domain of GAL4 stably integrated in the GeneBLAzer UAS-bla HEK293Tcell line. The reporter gene, b-lactamase, is under the transcriptional control of a UAS that binds the GAL4 DNA-binding domain. A cell viability assay was run in parallel for these cells as well using the CellTiter-Glo viability assay kit.TOX21_TRB_BLA_Antagonist_Followup_ratio is an assay readout measuring reporter gene via receptor activity and designed using inducible reporter (beta lactamase induction) detected with GAL4 b-lactamase reporter gene. The signal is derived from the ratio of cleaved (ch2) to uncleaved (ch1) reporter gene substrate used as the measure of target activity.Data from the assay component TOX21_TRB_BLA_Antagonist_Followup_ratio was analyzed into 1 assay endpoint. This assay endpoint, TOX21_TRB_BLA_Antagonist_Followup_ratio, was analyzed in the positive analysis fitting direction relative to DMSO as the negative control and baseline of activity. […] Furthermore, this assay endpoint can be referred to as a primary readout, because this assay has produced multiple assay endpoints and this ratio serves a reporter gene function to understand target activity. […]
Cell Media Required: Growth (90% DMEM/F-12, 10% Fetal Bovine Calf Serum, 100U/ml Penicillin, 100 ug/ml Streptomycin), Assay (10ng/mL sodium selenite, 10 ug/mL humanapo-transferrin, 10 uM ethanolamine, 10 ug/mL insulin, 500 ug/mL bovine serum albumin (BSA))Assay Protocol: TRb-bla cells were dispensed at 3,000 cells/well in 5 uL of the assay medium containing phenol red-free DMEM with 2% charcoal-stripped FBS in 1,536-well black-wall/clear-bottom plates using an FRD. […] After 2-h incubation at room temperature, the fluorescence intensity was measured using an Envision plate reader. Data were expressed as the ratio of 460:530nm. […]

Test [2] in a line: TOX21_TRB_BLA_Antagonist_Followup_viability: Viability Assessment in the Tox21 Thyroid Hormone Receptor beta Antagonism Beta-lactamase (BLA) Follow-Up Assay (AID 2283961). A digest of the protocol: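 Cytotoxicity is measured in parallel with the antagonist-mode TRβ beta-lactamase screen, using ATP-coupled luciferase luminescence. Engineered HEK293T cells are treated for 18 h with 11-point compound series in triplicate.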

Test [3] has as its target THRB (gene 7068) (UniProt P10828). The experiment in a line: TOX21_TRB_COA_Antagonist_Followup_ratio: Tox21 Thyroid Hormone Receptor beta Antagonism through Coactivator Recruitment Follow-Up Assay, Ratio (AID 2283967). An excerpt:
TOX21_TRb_COA_Antagonist_Followup is a secondary assay for specificity for the TOX21_TR_GH3_LUC_Agonist assay. The LanthaScreen TR-FRET TR coactivator assay kits were used to determine TR activity in a cell-free functional assay. A time-resolved fluorescence resonance energy transfer (TR-FRET) signal was indicative of coactivator (SRC-2) recruitment.TOX21_TRB_COA_Antagonist_Followup_ratio is assay component calculated in the TOX21_TRB_COA_Antagonist_Followup assay. The TR-FRET ratio of acceptor emission (ch2) to donor emission (ch1) is indicative of the resonance energy transfer to the fluorescein tag on the coactivator peptide following recruitment to the receptor.Data from the assay component TOX21_TRB_COA_Antagonist_Followup_ratio was analyzed into 1 assay endpoint. This assay endpoint, TOX21_TRB_COA_Antagonist_Followup_ratio, was analyzed in the positive analysis fitting direction relative to DMSO as the negative control and baseline of activity. […] Furthermore, this assay endpoint can be referred to as a primary readout, because this assay has produced multiple assay endpoints and this ratio serves a reporter gene function to understand target activity. […]
Cell Media Required: Growth (90% DMEM/F-12, 10% Fetal Bovine Calf Serum, 100U/ml Penicillin, 100 ug/ml Streptomycin), Assay (10ng/mL sodium selenite, 10 ug/mL humanapo-transferrin, 10 uM ethanolamine, 10 ug/mL insulin, 500 ug/mL bovine serum albumin (BSA))Assay Protocol: 4 uL mixture of the receptor LBDs expressed as glutathione S-transferase (GST) fusion proteins (2.5 nM for TRa and 5.0 nM for TRb) and BSA (0.10%; Sigma-Aldrich) were incubated with 23 nL of control or test compound. A time-resolved fluorescence resonance energy transfer(TR-FRET) signal was indicative of coactivator recruitment using a 2 uL mixture of fluoresce in-labeled SRC-2 peptide (200 nM) and terbium-labeled anti-GST antibody (2nM), which transferred resonance energy to the fluorescein tag on the coactivator peptide following recruitment to the receptor. […]

In test [4] the target is THRA (gene 7067) (UniProt P10827). As to the kind of experiment: TOX21_TRA_COA_Agonist_Followup_ratio: Tox21 Thyroid Hormone Receptor alpha Agonism through Coactivator Recruitment Follow-Up Assay, Ratio (AID 2283948; active = hit-call score of the fitted dose curve at least 0.9, where 1 is the maximum; inactive = score below 0.9). The essentials: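 First, compound was incubated with 2.5 nM GST-TRα LBD in 0.10% BSA. Next, 200 nM fluorescein-SRC-2 and 2 nM Tb-anti-GST antibody were added. Finally, the 520:495 nm ratio was normalized to DMSO and T3 controls.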

In test [5] the target is THRB (gene 7068) (UniProt P10828). As to the kind of experiment: TOX21_TRB_BLA_Agonist_Followup_ratio: Tox21 Thyroid Hormone Receptor beta Agonism Beta-lactamase (BLA) Follow-Up Assay, Ratio (AID 2283954). The essentials:
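Human TRβ LBD–GAL4 DBD fusion in GeneBLAzer UAS-bla HEK293T cells; 11 concentrations in triplicate, 18 h at 37°C/5% CO2, T3 as agonist control. CCF4-AM substrate 2 h at room temperature; 460:530 nm ratio fitted for gain of signal versus DMSO.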

Test [6] can be described thus: TOX21_TRB_BLA_Agonist_Followup_viability: Viability Assessment in the Tox21 Thyroid Hormone Receptor beta Agonism Beta-lactamase (BLA) Follow-Up Assay (AID 2283956). The text has this:
The GeneBLAzer TRb-UAS-bla HEK293T assay kit for human TRb (ThermoFisherScientific Catalog No. K1684) was used as a secondary assay for specificity (TRb-bla). This assay contained the ligand-binding domain (LBD) of the human TRb fused to the DNA-binding domain of GAL4 stably integrated in the GeneBLAzer UAS-bla HEK293Tcell line. The reporter gene, b-lactamase, is under the transcriptional control of a UAS that binds the GAL4 DNA-binding domain. A cell viability assay was run in parallel for these cells as well using the CellTiter-Glo viability assay kit.TOX21_TRB_BLA_Agonist_Followup_viability is a component of the TOX21_TRB_BLA_Agonist_Followup assay. This component measures cell viability using the CellTiter-Glo Luciferase-coupled ATP quantitation.The assay component endpoint TOX21_TRB_BLA_Agonist_Followup_viability was analyzed with bidirectional fitting relation to DMSO as the negative control and baseline of activity. Using a type of viability reporter, loss-of-signal activity can be used to understand changes in viability. To generalize the intended target to other relatable targets, this assay endpoint is annotated to cell cycle, where the subfamily is cytotoxicity. […]

Test [7] concerns the target THRB (gene 7068) (UniProt P10828). The experiment in a line: TOX21_TRB_COA_Agonist_Followup_ratio: Tox21 Thyroid Hormone Receptor beta Agonism through Coactivator Recruitment Follow-Up Assay, Ratio (AID 2283963; active = hit-call score of the fitted dose curve at least 0.9, where 1 is the maximum; inactive = score below 0.9). The essentials: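 Signal is the 520/495 nm emission ratio (excitation 340 nm), scaled between DMSO-only wells as 0% and T3 wells as 100%. It reflects fluorescein-labeled SRC-2 peptide recruitment to GST-TRβ ligand-binding domain detected via terbium anti-GST antibody.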

Test [8] concerns the target Retinoic acid receptor RXR-alpha (Homo sapiens) (UniProt P19793). The experiment in a line: TOX21_TR_RXR_BLA_Agonist_Followup_ratio: Tox21 Thyroid Hormone Receptor beta Retinoid X Receptor alpha (RXRa) Agonism Beta-lactamase (BLA) Follow-Up Assay, Ratio (AID 2283968). An excerpt: GeneBLAzer RXRa-UAS-bla HEK293T assay (RXRa-bla) (ThermoFisherScientific Catalog No. K1697) was run in qHTS 1536 well format as a secondary assay for specificity of response in the TOX21_TR_GH3_LUC_Agonist assay.TOX21_TR_RXR_BLA_Agonist_Followup_ratio is an assay readout measuring reporter gene via receptor activity and designed using inducible reporter (beta lactamase induction) detected with GAL4 b-lactamase reporter gene. The signal is derived from the ratio of cleaved (ch2) to uncleaved (ch1) reporter gene substrate used as the measure of target activity.Data from the assay component TOX21_TR_RXR_BLA_Agonist_Followup_ratio was analyzed into 1 assay endpoint. This assay endpoint, TOX21_TR_RXR_BLA_Agonist_Followup_ratio, was analyzed in the positive analysis fitting direction relative to DMSO as the negative control and baseline of activity. […] Furthermore, this assay endpoint can be referred to as a primary readout, because this assay has produced multiple assay endpoints and this ratio serves a reporter gene function to understand target activity. […]
After5-h incubation at 37C/5% CO2 for cell attachment, 23 nL of follow-up compounds dissolved in DMSO, 11 concentrations in triplicate, and the positive control (9-cis retinoic acid) were transferred to the assay plates using a Pintool station. […] Data were expressed as the ratio of 460:530 nm.

Test [9] has as its target Thyroid hormone receptor alpha (Rattus norvegicus) + Thyroid hormone receptor beta (Rattus norvegicus) (UniProt P18113+P63059). As to the kind of experiment: TOX21_TR_LUC_GH3_Antagonist_Followup: Tox21 GH3 Thyroid Hormone Receptor Antagonism Luciferase Follow-Up Assay (AID 2283942). The essentials:
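Rat pituitary GH3 cells with a TRα/TRβ-driven luciferase reporter, 5 h attachment, then 15 concentrations (92 uM to 5nM final) plus 1.0 nM T3 agonist, 24 h at 37C/5% CO2. ONE-Glo luminescence; signal change fitted against DMSO baseline.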

Test [10] concerns the target THRA (gene 7067) (UniProt P10827). The experiment in a line: TOX21_TRA_COA_Antagonist_Followup_ratio: Tox21 Thyroid Hormone Receptor alpha Antagonism through Coactivator Recruitment Follow-Up Assay, Ratio (AID 2283953). An excerpt:
TOX21_TRa_COA_Antagonist_Followup is a secondary assay for specificity for the TOX21_TR_GH3_LUC_Agonist assay. The LanthaScreen TR-FRET TR coactivator assay kits were used to determine TR activity in a cell-free functional assay. A time-resolved fluorescence resonance energy transfer (TR-FRET) signal was indicative of coactivator (SRC-2) recruitment.TOX21_TRA_COA_Antagonist_Followup_ratio is assay component calculated in the TOX21_TRA_COA_Antagonist_Followup assay. The TR-FRET ratio of acceptor emission (ch2) to donor emission (ch1) is indicative of the resonance energy transfer to the fluorescein tag on the coactivator peptide following recruitment to the receptor.Data from the assay component TOX21_TRA_COA_Antagonist_Followup_ratio was analyzed into 1 assay endpoint. This assay endpoint, TOX21_TRA_COA_Antagonist_Followup_ratio, was analyzed in the positive analysis fitting direction relative to DMSO as the negative control and baseline of activity. Using a type of inducible reporter, loss-of-signal activity can be used to understand changes in the reporter gene as they relate to the gene THRA. Furthermore, this assay endpoint can be referred to as a primary readout, because this assay has produced multiple assay endpoints and this ratio serves a reporter gene function to understand target activity. […]

Records with an inconclusive call do not appear. Activity calls are given as the source filed them. Rule for the calls, unless noted: active = hit-call score of the fitted dose curve at least 0.9, where 1 is the maximum; inconclusive = response in the unintended direction; inactive = score below 0.9.

Chain of THRB (gene 7068) (P10828 whole entry, looked up, the tested form may be a part): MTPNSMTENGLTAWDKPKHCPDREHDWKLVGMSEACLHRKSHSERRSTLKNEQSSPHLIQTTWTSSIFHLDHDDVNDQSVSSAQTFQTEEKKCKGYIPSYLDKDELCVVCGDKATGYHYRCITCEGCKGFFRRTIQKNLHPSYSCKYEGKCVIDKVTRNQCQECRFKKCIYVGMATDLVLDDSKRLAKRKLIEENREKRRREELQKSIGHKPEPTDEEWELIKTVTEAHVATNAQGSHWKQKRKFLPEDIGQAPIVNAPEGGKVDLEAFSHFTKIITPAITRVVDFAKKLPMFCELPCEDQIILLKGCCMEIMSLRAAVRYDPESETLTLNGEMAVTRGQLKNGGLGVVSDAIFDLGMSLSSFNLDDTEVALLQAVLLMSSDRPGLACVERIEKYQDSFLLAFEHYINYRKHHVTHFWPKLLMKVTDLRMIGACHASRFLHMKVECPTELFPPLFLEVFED
Chain of THRA (gene 7067) (P10827 whole entry, looked up, the tested form may be a part): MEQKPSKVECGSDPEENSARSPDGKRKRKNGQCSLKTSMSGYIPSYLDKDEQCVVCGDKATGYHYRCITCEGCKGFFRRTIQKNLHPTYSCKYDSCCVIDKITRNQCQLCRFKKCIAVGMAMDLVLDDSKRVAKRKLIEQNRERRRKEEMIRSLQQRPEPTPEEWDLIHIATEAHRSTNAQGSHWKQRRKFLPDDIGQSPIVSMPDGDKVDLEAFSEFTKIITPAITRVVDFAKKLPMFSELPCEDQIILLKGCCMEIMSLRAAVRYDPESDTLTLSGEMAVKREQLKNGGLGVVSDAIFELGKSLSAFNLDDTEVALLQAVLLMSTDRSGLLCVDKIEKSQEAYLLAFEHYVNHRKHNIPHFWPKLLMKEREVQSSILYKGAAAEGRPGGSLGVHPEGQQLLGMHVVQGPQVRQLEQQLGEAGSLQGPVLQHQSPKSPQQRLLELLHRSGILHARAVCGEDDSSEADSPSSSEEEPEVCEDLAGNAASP
Chain of Retinoic acid receptor RXR-alpha (Homo sapiens) (P19793 whole entry, looked up, the tested form may be a part): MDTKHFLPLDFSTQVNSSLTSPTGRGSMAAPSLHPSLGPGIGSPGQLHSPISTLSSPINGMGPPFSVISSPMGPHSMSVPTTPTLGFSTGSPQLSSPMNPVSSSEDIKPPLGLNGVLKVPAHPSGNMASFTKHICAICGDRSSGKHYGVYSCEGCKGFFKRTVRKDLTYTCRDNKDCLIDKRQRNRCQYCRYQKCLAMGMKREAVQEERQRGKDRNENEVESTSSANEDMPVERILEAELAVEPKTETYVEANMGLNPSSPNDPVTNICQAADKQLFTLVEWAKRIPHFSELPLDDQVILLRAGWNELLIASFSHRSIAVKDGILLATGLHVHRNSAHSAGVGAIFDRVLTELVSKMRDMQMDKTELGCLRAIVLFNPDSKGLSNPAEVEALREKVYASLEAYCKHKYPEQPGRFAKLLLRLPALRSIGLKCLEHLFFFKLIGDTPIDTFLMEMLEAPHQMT

In the case of `CON=C(C(=O)OC)c1ccccc1CON=C(C)c1cccc(C(F)(F)F)c1`, the result (with THRB (gene 7068) [1]; in test [2]; in the test with THRB (gene 7068) [3]) was inactive.
In the case of `C[N+]1(C)CCCCC1`, the outcome (with THRA (gene 7067) [4]; with THRB (gene 7068) [5]; in test [6]; with THRB (gene 7068) [7]; in test [8]) was inactive.
With `CSC1=N[C@@](C)(c2ccccc2)C(=O)N1Nc1ccccc1`, the outcome (in test [9]; in the test with THRA (gene 7067) [10]; with THRB (gene 7068) [1]; in test [2]; in the test with THRB (gene 7068) [3]) was inactive.
Take `C=C(C)[C@H]1Cc2c(ccc3c2O[C@@H]2COc4cc(OC)c(OC)cc4[C@@H]2C3=O)O1`: the half-maximal activity concentration (AC50) in test [9] was 5.29 µM (active); with THRB (gene 7068) [1] it was 1.52 µM (active); in test [2] it was 6.16 µM (active). Besides, in the test with THRB (gene 7068) [3], the result was inactive.

The term AC50 denotes the concentration giving half of the maximal activity seen.
